The text below walks through data of PubChem BioAssay (Tox21).

A short description of assay [1]: qHTS RealTime-Glo MT Cell Viability Assay in HEK293 cells - 16 hour (AID 1224872). Also: nearly all actives have a fitted effect of over 50% in size. Also: potency is read from the fitted curve at half-maximal effect. As to activity change, negative = cytotoxicity: top concentration of the series differs between compounds. The following applies: RealTime-Glo luminescence; series mostly up to 76.8 µM. An outline of the steps:
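Tox21 10K qHTS, HEK293, 600 cells/well, RealTime-Glo reagent co-dispensed with cells; 5 h preincubation, compound by pintool, 37 C, luminescence at 0–40 h.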
In general terms: Quantitative high-throughput screening tests each substance at several concentrations.

Assay [2] in a line: qHTS RealTime-Glo MT Cell Viability Assay in HepG2 cells - 8 hour (AID 1224873). Also: nearly all actives have a fitted effect of over 55% in size. The note with it: RealTime-Glo luminescence; series mostly up to 76.8 µM. The gist of the method:
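HepG2 cells mixed with RealTime-Glo MT reagents (NanoLuc plus cell-permeant prosubstrate) were seeded at 600 cells/well, incubated 5 h at 37 C/5% CO2, then pinned with compounds in DMSO; nonlytic luminescence tracked viability during 40 h treatment.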

Assay [3] in a line: qHTS RealTime-Glo MT Cell Viability Assay in HEK293 cells - 40 hour (AID 1224874). Also: nearly all actives have a fitted effect of over 50% in size. Also: potency is read from the fitted curve at half-maximal effect. The note with it: RealTime-Glo luminescence; max response: active compounds read low. An outline of the steps:
(§1)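 Kinetic, non-lysing viability readout. Seed HEK293 (600/well) with reagent, incubate 5 h at 37 C/5% CO2, pin 23 nL compound in DMSO, incubate at 37 C, read luminescence at 0, 8, 16, 24, 32, 40 h.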

Assay [4] is described as follows: A CellTox Green Cytotoxicity Assay to monitor cytotoxicity in HEK293 cells - 24 hour (AID 1224875). Also: nearly all actives have a fitted effect of over 45% in size. The following applies: CellTox Green fluorescence; series mostly up to 76.8 µM. The gist of the method: (§2)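 Real-time, in one plate: 600 HEK293 cells/well with dead-cell DNA dye, pinned compound after 5 h, 37 C incubation over 40 h; viable cells give no appreciable fluorescence.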

Assay [5] in a line: A CellTox Green Cytotoxicity Assay to monitor cytotoxicity in HepG2 cells - 16 hour (AID 1224876). Also: nearly all actives have a fitted effect of over 45% in size. The following applies: CellTox Green fluorescence; series mostly up to 76.8 µM. The gist of the method: (§3)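 Cytotoxicity was tracked as dead-cell DNA fluorescence in HepG2 cells treated with test compounds at 37 C; each time-point value comes from one kinetic series spanning 0, 8, 16, 24, 32 and 40 h.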

Assay [6] is described as follows: qHTS RealTime-Glo MT Cell Viability Assay in HepG2 cells - 32 hour (AID 1224877). Also: nearly all actives have a fitted effect of over 55% in size. The note with it: RealTime-Glo luminescence; series mostly up to 76.8 µM. An outline of the steps:
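Cells + NanoLuc/prosubstrate dispensed (600 cells/well) → 5 h at 37 C/5% CO2 → compounds in DMSO transferred → 40 h incubation at 37 C, luminescence read at 0, 8, 16, 24, 32, 40 h.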

Assay [7] in a line: A CellTox Green Cytotoxicity Assay to monitor cytotoxicity in HepG2 cells - 40 hour (AID 1224879). Also: nearly all actives have a fitted effect of over 40% in size. The note with it: CellTox Green fluorescence; series mostly up to 76.8 µM. An outline of the steps: as §3
Assay [8] is described as follows: qHTS RealTime-Glo MT Cell Viability Assay in HEK293 cells - 0 hour (AID 1224880). Also: top concentration of the series differs between compounds; nearly all actives have a fitted effect of over 45% in size. The note with it: RealTime-Glo luminescence; series mostly up to 76.8 µM. The gist of the method: as §1
Assay [9] can be described thus: A CellTox Green Cytotoxicity Assay to monitor cytotoxicity in HEK293 cells - 32 hour (AID 1224881). Also: nearly all actives have a fitted effect of over 40% in size. The following applies: CellTox Green fluorescence; series mostly up to 76.8 µM. The gist of the method: as §2
Assay [10] in a line: A CellTox Green Cytotoxicity Assay to monitor cytotoxicity in HepG2 cells - 24 hour (AID 1224878). Also: nearly all actives have a fitted effect of over 45% in size. The note with it: CellTox Green fluorescence; series mostly up to 76.8 µM. An outline of the steps:
as §3

Structures are written as SMILES. Records with an inconclusive call do not appear. Unmarked numbers belong to inactive results. The source made the active and inactive calls. Calls follow the shape of the dose curve; as a rule, active = well fitted curve in the direction sought with a large enough effect in the repeat runs; inconclusive = weak or mixed curves; inactive = no such curve, though single readings can be large; an effect the other way counts as inactive or inconclusive.
% is scaled to controls: 0 for no effect and ±100 for the full control effect.

With `O=C1OC(=O)C2C1C1(Cl)C(Cl)=C(Cl)C2(Cl)C1(Cl)Cl` (centres undefined), the Potency entry in assay [1], in [2], in assay [4], in assay [5], in [6] and in [7] was “inactive” throughout. Besides, the Potency result in [9] was “inactive”. Moreover, the max response in assay [3] was -0.525%. Moreover, the compound was called inactive in assay [8].
Regarding `CC1=C(C(=O)O)N2C(=O)[C@@H](N)[C@H]2SC1`, the activity change, negative = cytotoxicity was 1.93% [at 15.8 µM] in [1] and 1.57% [at 15.8 µM] in assay [8]. The viability change, negative = cytotoxic in assay [2] is 1.32% [at 15.8 µM]. The max response in [3] was 1.69%. Further, in assay [4], the activity change is -5.37% [at 15.8 µM, active compounds read high]. The cytotoxicity increase in assay [5] was -9.17% [at 15.8 µM]; in assay [7], -6.02% [at 15.8 µM]; in [9], -10.4% [at 15.8 µM]. Also, the activity change, negative = cytotoxic in assay [6] was 1.22% [at 15.8 µM].
Regarding `CCOP(=S)(OCC)Oc1nc(Cl)n(C(C)C)n1`, the Potency result in [1], in assay [2], in assay [4], in [5], in [6] and in [10] was “inactive” in each case. For the same compound, the Potency result in assay [7] and in assay [9] was “inactive” throughout. Further, in [3], the max response is 3.99%. Besides, in assay [8], the compound was called inactive.
As for `C[C@H]1CCC[C@H](O)CCCCCc2cc(O)cc(O)c2C(=O)O1`, the Potency is 34.9 µM (active) in assay [1] and 24.7 µM (active) in assay [3]. Moreover, the Potency result in [2], in assay [4], in [5], in [6], in [10] and in [9] was “inactive” throughout. Moreover, the compound was classed as inactive in assay [8].
Regarding `COP(=S)(OC)Oc1c(Cl)cc(C)cc1Cl`, the Potency entry in [1], in [2], in [4], in assay [5], in assay [6] and in assay [7] was “inactive” each time. Moreover, the Potency result in assay [9] was “inactive”. For the same compound, the max response in [3] is 0.348%. Further, in assay [8], the call was inactive.
For `COC(=O)c1c(C(F)F)nc(C(F)(F)F)c(C2=NCCS2)c1CC(C)C`, the Potency entry in assay [1], in assay [2], in [4], in assay [5], in [6] and in [7] was “inactive” throughout. In addition, in assay [9], the Potency result was “inactive”. The max response in [3] was -16.3%. Besides, the compound was called inactive in assay [8].
`Cc1nc(N)nc(N)n1`: the Potency result in [1], in [2], in assay [4], in assay [5], in [6] and in [10] was “inactive” in each case. The Potency entry in [7] and in assay [9] was “inactive” each time. The max response in assay [3] was -3.78%. In assay [8], the call was inactive.
With `N#Cc1c(Cl)cccc1Cl`, the Potency result in assay [1], in assay [2], in [4], in assay [5], in assay [6] and in [7] was “inactive” each time. In addition, in assay [9], the Potency entry is “inactive”. For the same compound, the max response in assay [3] was 18.9%. In assay [8], the compound was called inactive.
Turning to `CC(=O)C(Cl)Cl`, the Potency entry in assay [1], in assay [2], in assay [4], in [5], in [6] and in assay [10] was “inactive” in each case. Moreover, the Potency entry in assay [9] was “inactive”. Further, the max response in assay [3] was 7%. Also, the outcome in [8] was inactive.
As to `C[N+](=O)[O-]`, the Potency entry in assay [1], in assay [2], in assay [4], in assay [5], in [6] and in assay [7] was “inactive” in each case. Moreover, the Potency result in [9] is “inactive”. For the same compound, the max response in assay [3] was 18.3%. Further, the result in assay [8] was inactive.
On to `Fc1cc(Br)ccc1CBr`, for which the Potency result in [1], in assay [2], in [4], in assay [5], in [6] and in assay [7] was “inactive” in each case. Moreover, in assay [9], the Potency entry was “inactive”. Further, the max response in assay [3] is -0.0441%. Besides, in assay [8], the result was inactive.
Take `CN(N=O)C(N)=O`: the Potency entry in [1], in assay [2], in [4], in [5], in assay [6] and in [10] was “inactive” throughout. Besides, the Potency result in [7] and in assay [9] was “inactive” each time. Also, the max response in assay [3] is 10.1%. For the same compound, the result in [8] was inactive.
For `N#CC(Cl)(Cl)Cl`, the Potency result in assay [1], in assay [2], in [4], in assay [5], in assay [6] and in [10] was “inactive” in each case. The Potency entry in assay [7] and in assay [9] was “inactive” throughout. The max response in assay [3] is 3.49%. For the same compound, the result in [8] was inactive.
On to `c1ccc(N2CCNCC2)cc1`, for which the Potency entry in [1], in assay [2], in [4], in assay [5], in assay [6] and in assay [7] was “inactive” in each case. Further, the Potency entry in [9] is “inactive”. In addition, in [3], the max response was 16.9%. In addition, in [8], the compound was classed as inactive.
Take `OCCSCSCCO`: the Potency entry in assay [1], in assay [2], in [4], in assay [5], in [6] and in [10] was “inactive” in each case. For the same compound, the Potency entry in assay [7] and in [9] was “inactive” in each case. Further, the max response in assay [3] is 10.4%. Also, the call in assay [8] was inactive.
For `CN1CCC(N(Cc2ccccc2)c2ccccc2)CC1`, the Potency result in assay [1], in assay [2], in assay [4], in [5], in assay [6] and in assay [10] was “inactive” in each case. The Potency result in assay [9] was “inactive”. Also, the max response in [3] was 0.452%. Further, in assay [8], the compound was classed as inactive.
As for `O=NN1CCN(N=O)CC1`, the Potency result in assay [1], in [2], in assay [4], in [5], in [6] and in assay [10] was “inactive” in each case. Moreover, the Potency result in assay [7] and in assay [9] was “inactive” throughout. For the same compound, the max response in assay [3] was -6.3%. Moreover, the compound was classed as inactive in assay [8].
In the case of `CCC(C)n1c(=O)[nH]c(C)c(Br)c1=O` (centres undefined), the Potency entry in assay [1], in assay [2], in assay [4], in assay [5], in [6] and in assay [10] was “inactive” in each case. Moreover, the Potency result in assay [7] and in assay [9] was “inactive” in each case. Moreover, the outcome in assay [8] was inactive.
Regarding `O=c1oc2ccccc2c(O)c1C1CCCc2ccccc21` (centres undefined), the Potency entry in assay [1], in assay [2], in [4], in assay [5], in [6] and in assay [10] was “inactive” each time. For the same compound, the Potency result in [7] and in assay [9] was “inactive” throughout. In addition, the outcome in [8] was inactive.
Consider `CC(Oc1ccc(Oc2ncc(C(F)(F)F)cc2Cl)cc1)C(=O)O` (centres undefined), for which the Potency result in assay [1], in assay [2], in assay [4], in [5], in assay [6] and in assay [10] was “inactive” throughout. Further, the Potency entry in assay [9] is “inactive”. For the same compound, in [8], the result was inactive.
With `COCC(=O)N(c1c(C)cccc1C)N1CCOC1=O`, the Potency result in assay [1], in [2], in assay [4], in [5], in assay [6] and in [10] was “inactive” throughout. Moreover, the Potency result in assay [7] and in assay [9] was “inactive” each time. For the same compound, the compound was classed as inactive in assay [8].
Consider `COC(=O)c1ccccc1S(=O)(=O)NC(=O)N(C)c1nc(C)nc(OC)n1`, for which the Potency entry in [1], in [2], in assay [4], in [5], in [6] and in assay [10] was “inactive” each time. For the same compound, the Potency result in [7] and in assay [9] was “inactive” in each case. Moreover, the outcome in [8] was inactive.
Consider `CCN(CC)C(C)C(=O)c1ccccc1` (centres undefined), for which the Potency result in assay [1], in assay [2], in [4], in assay [5], in assay [6] and in assay [10] was “inactive” throughout. Moreover, the Potency result in [7] and in assay [9] was “inactive” throughout. Further, the call in assay [8] was inactive.
For `ClCC(Cl)(Cl)Cl`, the Potency result in assay [1], in [2], in assay [4], in assay [5], in assay [6] and in [10] was “inactive” throughout. In addition, the Potency entry in assay [7] and in assay [9] was “inactive” each time. For the same compound, the compound was classed as inactive in [8].
Turning to `CCOC(=O)C(c1c(O)c2ccccc2oc1=O)c1c(O)c2ccccc2oc1=O`, the Potency entry in [1], in assay [2], in [4], in assay [5], in [6] and in assay [10] was “inactive” in each case. The Potency entry in [7] and in assay [9] was “inactive” each time.
